High-throughput results as filed in PubChem.
RPL19A-GFP yeast: RPL19A-GFP expression modulators in yeast, primary screen, cell-based, S. cerevisiae, multiplex flow cytometry, MLPCN; percent response vs DMSO, % at 10 µM; S. cerevisiae RPL19A-GFP strain, 3 h; hits give low values; hit rate 0.3% among 330,000;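 active means percent response vs DMSO below 50%; inconclusive means fewer than 70 events counted for the yeast strain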;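 further: median channel GFP fluorescence of the barcoded RPL19A-GFP strain; lower means less RPL19A-GFP as with rapamycin TOR inhibition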
MEP2 TOR yeast: modulators of MEP2-GFP levels in yeast, primary screen, S. cerevisiae, multiplex flow cytometry, MLPCN library; S. cerevisiae MEP2-GFP strain, 3 h; 100% = DMSO control level; GFP response vs DMSO, % at 10 µM; hit rate 0.51% among 330,000;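 active means GFP response versus DMSO above a set limit, roughly screen mean plus 3 SD, cut at about 180% in these data; inconclusive means fewer than 70 cells counted for a yeast strain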;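 further: median GFP fluorescence of the barcode-gated MEP2-GFP cells per well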
CIT2-GFP yeast: modulators of CIT2-GFP expression in yeast, primary screen, S. cerevisiae, GFP fusion, multiplex flow cytometry, MLPCN library; S. cerevisiae CIT2-GFP strain, 3 h; 100 means same as DMSO wells; GFP response vs DMSO, % at 10 µM; hit rate 0.065% among 320,000; AID 2029, 2009;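 active means GFP response relative to DMSO above a set limit, near the screen mean plus 3 SD, cut at about 150% in these data; inconclusive means Fewer than 70 cells measured for a yeast strain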;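 further: ratio of well median GFP fluorescence to mean of DMSO wells on the plate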
AGP1-GFP MLPCN: modulators of AGP1-GFP expression in yeast TOR pathway, primary screen, cell-based, multiplex flow cytometry, S. cerevisiae, MLPCN library; GFP response vs DMSO, % at 10 µM; 3 h; GFP as percent of DMSO wells; hit rate 0.02% among 320,000; AID 2066, 2009;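 active means GFP response relative to DMSO above a set limit, near screen average plus 3 SD, cut at about 150% in these data; inconclusive means fewer than 70 cells counted for the yeast strain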;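 further: median GFP channel fluorescence of the gated AGP1 strain per well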
LAP4 TOR yeast: modulators of LAP4-GFP expression in yeast, primary screen, S. cerevisiae, multiplex flow cytometry, MLPCN library; 3 h; median GFP as percent of DMSO wells; hit rate 0.34% among 320,000; GFP response vs DMSO, % at 10 µM;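 active means GFP response vs DMSO above a set limit, about the screen mean plus 3 SD, cut at about 150% in these data; inconclusive means under 70 cell events counted for the yeast strain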
Efflux pump inh: inhibitors of Candida efflux pumps in yeast, primary screen, S. cerevisiae, Nile Red, multiplex. hit rate 0.44% among 330,000. inhibition, % at 10 µM. S. cerevisiae Candida pump triplex;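 active means plate passing quality check with inhibition over a set limit, or well fluorescence over plate mean plus 4 SD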;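 further: Nile Red retained in pooled yeast measured as flow cytometry median fluorescence; higher means more Nile Red kept so more efflux inhibition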
Hits are given with their value; . = inactive; ? = inconclusive; / = no result shown; [ ] = another dose, or the depositor's remark. Hits are enriched below; roughly 1.3% of the tested compounds scored in any of these assays.

SMILES | RPL19A-GFP yeast | MEP2 TOR yeast | CIT2-GFP yeast | AGP1-GFP MLPCN | LAP4 TOR yeast | Efflux pump inh
N#CC1(C#N)COC23CCCCC2C1(C#N)C(=N)O3 (configuration not stated) | . | . | . | . | . | .
O=C(Nc1nnc(C2CC2)s1)c1cncc(Br)c1 | . | . | . | . | . | .
COc1cccc(-n2nnnc2SCC(=O)Nc2ccccc2OC)c1 | . | . | . | . | . | .
CCc1ccc(NC(=O)CSc2nncn2-c2cccnc2)cc1 | . | . | . | . | . | .
O=S1(=O)CC=C(CSc2nc3ccccc3[nH]2)C1 | . | . | . | . | . | .
COc1cccc(CN(C)C(=O)/C=C/c2ccc(S(=O)(=O)N3CCCCCC3)cc2)c1 | . | . | . | . | . | .
CCOc1ncccc1C(=O)OCC(=O)NCCc1ccccc1 | . | 245[may fluoresce violet] | ? | ? | . | .
CC(=O)Nc1ccc(NC(=O)C2CCN(C(=O)c3cccs3)CC2)cc1 | . | . | . | . | . | .
COC(=O)CNC(=O)COC(=O)C(Cc1ccccc1)NC(=O)c1ccco1 (configuration not stated) | . | . | . | . | . | .
OCC(O)C1OC(Nc2ccc(Cl)cc2)C(O)C1O (configuration not stated) | . | 309.9[may fluoresce violet] | ? | ? | . | .
COC(=O)C1=C(C)Nc2sc(C(N)=O)c(N)c2C1c1ccncc1 (configuration not stated) | . | . | . | . | . | .
O=C(NNS(=O)(=O)c1ccccc1)C1CCCCC1 | 46.2[may fluoresce violet] | 240.8[may fluoresce violet] | ? | ? | . | .
Cc1cccc(C)c1NC(=O)C1(N(Cc2ccco2)C(=O)c2ccccn2)CCCC1 | . | 276.6[may fluoresce violet] | ? | / | . | .
Cc1ccc(C(=O)O)cc1S(=O)(=O)N1CCSCC1 | 43.1[may fluoresce violet] | 306.2[may fluoresce violet] | ? | ? | . | .
CC1(c2ccccc2)NC(=O)N(CC(=O)Nc2ccc(C(N)=O)cc2)C1=O (configuration not stated) | . | . | . | . | . | .
CC(C)c1c(O)nc(SCC(=O)N2CCCCC2)[nH]c1=O | . | 241[may fluoresce violet] | ? | . | . | .
Cc1cccn2c(=O)c3cc(C(N)=S)c(=N)n(CCCN4CCOCC4)c3nc12 | 25 | . | . | . | . | .
Cc1cc(OCC(=O)Nc2ccccc2C)no1 | . | . | . | . | . | .
CCCCNC(=O)c1cc2c(=O)n3cccc(C)c3nc2n(Cc2ccncc2)c1=N | 35 | . | . | . | . | .
CCCCC1=CC2=CC(=O)C(C)(OC(=O)CC)C(=O)C2=CO1 (configuration not stated) | 35[may fluoresce violet] | 260[may fluoresce violet] | ? | ? | . | .
COc1cc(NC(=O)c2c(-c3ccccc3Cl)noc2C)c2ncccc2c1 | 18[may fluoresce violet] | . | ? | ? | . | .
CCCCNC(=O)c1cc2c(=O)n3cccc(C)c3nc2n(CCN2CCOCC2)c1=N | 43[may fluoresce violet] | 231[may fluoresce violet] | ? | ? | . | .
Cc1ccccc1CN(C)C(C)C(=O)NCc1ccccc1 (configuration not stated) | . | . | . | . | . | .
CC1CCCN(S(=O)(=O)c2ccc(Cl)s2)C1 (configuration not stated) | . | 315.8[may fluoresce violet] | ? | . | . | .
Cc1ccc(S(=O)(=O)NCCc2ccncc2)cc1 | . | 222.6[may fluoresce violet] | ? | . | . | .
SMILES | RPL19A-GFP yeast | MEP2 TOR yeast | CIT2-GFP yeast | AGP1-GFP MLPCN | LAP4 TOR yeast | Efflux pump inh
O=C(Cc1cccc2ccccc12)Nc1ccccc1 | 46[may fluoresce violet] | 235[may fluoresce violet] | ? | ? | . | .
O=C(CN1CCN(Cc2ccccc2Cl)C1=O)NC1CCCCCCC1 | / | 208.1 | . | . | . | .
Cc1nc(C(=O)Nc2cc(Cl)ccc2Cl)nn1-c1cc(OC(C)C)c(Cl)cc1Cl | . | . | . | . | . | .
COc1ccccc1NC(=O)Cn1ccn(-c2cccc3ccccc23)c(=O)c1=O | . | . | . | . | . | .
CCN(CC)S(=O)(=O)c1ccc2c(c1)c(=O)c(C(=O)N1CCN(c3ccccn3)CC1)cn2C | . | 210.8[may fluoresce violet] | ? | ? | . | .
CC(=O)Oc1c(C)cc(Cl)cc1C(=O)Nc1ccc([N+](=O)[O-])cc1Cl | . | . | 153.2 | . | . | .
O=C(Nn1c(Cc2ccccc2)nc2ccccc2c1=O)c1c(O)c2cccc3c2n(c1=O)CCC3 | . | . | . | . | . | .
Cc1ccc(Cn2nnc3c(=O)[nH]c(C4CCN(S(=O)(=O)c5ccc(S(=O)(=O)NC6CC6)cc5)CC4)nc32)cc1 | . | . | . | . | . | .
COc1ccc(C(=O)Nc2c(N)nc[nH]c2=O)cc1 | . | 181 | / | / | / | .
CN(C)N1C(N)=C(C#N)C(c2cccc(Cl)c2)C2=C1CCCC2=O (configuration not stated) | . | . | . | . | . | .
COc1ccc(CCNC(=O)CNCCc2ccc(F)cc2)cc1 | . | . | . | . | . | .
Nn1c(CSc2ccccn2)nc2ccccc2c1=O | . | 261.3[may fluoresce violet] | ? | ? | . | .
O=c1[nH]c(C2CCN(S(=O)(=O)c3ccccc3)CC2)nc2c1nnn2Cc1ccc2c(c1)OCCO2 | . | . | . | . | . | .
COc1ccc(S(=O)(=O)N(CC(=O)N2CCOCC2)c2ccc(F)cc2)cc1OC | ? | 220.9[may fluoresce red and violet] | ? | ? | . | .
CN1CCc2nc3sc(C(=O)C45CC6CC(CC(C6)C4)C5)c(N)c3cc2C1 | . | 257.4[may fluoresce violet] | ? | . | . | .
Cc1ccc(CCNS(=O)(=O)c2ccc(C)cc2)cc1 | . | . | . | . | . | .
COc1ccc(S(=O)(=O)N2CCCC(C(=O)NCC3CCCO3)C2)cc1C (configuration not stated) | . | . | . | . | . | .
Cc1nn(C(=O)c2ccco2)c(C)c1Sc1ccccc1 | / | 176.2 | . | . | . | .
COC(=O)c1c(C(=O)OC)c(-c2ccccc2)n2c1CS(=O)C2 (configuration not stated) | 41[may fluoresce violet] | 355[may fluoresce violet] | ? | ? | . | .
Cc1nn(-c2ccc(N3CCOCC3)nn2)c(C)c1CCC(=O)N1CCN(C)CC1 | . | . | . | . | . | .
CCOc1ncccc1C(=O)OCC(=O)NCCCc1ccccc1 | . | . | . | . | . | .
Cc1ccc(NC(=O)NCCCN2CCOCC2)cc1 | . | . | . | . | . | .
Cc1ccc(-n2ncc(C#N)c2/N=C/N(C)C)cc1 | . | 267.5 | . | . | 157.5 | .
O=C(O)c1ccccc1-c1ncc(-c2ccccc2)o1 | . | . | . | . | . | .
O=C(NCCCN1CCCCC1)C1CCN(S(=O)(=O)N2CCC3(CC2)OCCO3)CC1 | 35.6[may fluoresce violet] | . | ? | ? | . | .
